# Results: PubChem BioAssay AID624255 (Broad Institute, 2012)
# Out of some 77,000 compounds screened, about 4,600 (6%) were called active. Inconclusive results (about 1%) are left out. What follows is part of a selection rich in actives, with near analogues and random picks from the rest. A number with no mark means an inactive call.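 The calls were made as follows: active = mean inhibition above about 93%, with at least 55% of replicates each passing it (limit read from the data, passing the limit was not always enough); inconclusive = only one of those two conditions holds; inactive = neither condition holds.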
# Experiment: growth inhibition of T. cruzi in host fibroblasts – cell-based, beta-gal Tulahuen parasites, NIH3T3 host, luminescence, primary screen (AID 624255)
# Details: T. cruzi beta-gal in NIH3T3, GalScreen luminescence, 90 h; at 8.34 µM; stronger effect = higher value
row,SMILES,inhibition
1,CC(C)NC(=O)N1CCCCN2[C@@H](CO)[C@@H](c3ccc(C#Cc4ccccc4)cc3)[C@@H]2C1,80.4%
2,C[C@@H](O)C#Cc1ccc([C@@H]2[C@H]3CN(S(=O)(=O)c4ccccc4)CCCCN3[C@H]2CO)cc1,26.7%
3,Cc1cccc(-c2ccc([C@@H]3[C@@H](CO)N4CCCCN(S(=O)(=O)c5cccs5)C[C@H]34)cc2)c1,118% (active)
4,CN1c2ccc(-c3ccc(C#N)cc3)cc2[C@@H]2[C@@H](CCN2C(=O)C2CCCCC2)[C@H]1CO,50.3%
5,CCS(=O)(=O)Nc1ccc2c(c1)C(=O)N(C)[C@H]1CC[C@H](CC(=O)Nc3ccccc3)O[C@@H]1CO2,49.6%
6,CCC(=O)N1C[C@H](C)[C@@H](OC)CN(C)C(=O)c2cc(NC(=O)c3cnccn3)ccc2OC[C@@H]1C,11%
7,CN(C)C(=O)c1ccc(-c2ccc([C@H]3[C@@H](CO)N4CCCCN(CC5CC5)C[C@H]34)cc2)cc1,108% (active)
8,OC[C@@H]1[C@@H](c2ccc(C#CC3(O)CCCC3)cc2)[C@@H]2CN(Cc3cncnc3)CCCCN12,18.1%
9,CC(C)CC#Cc1ccc2c(c1)O[C@@H](CN(C)C(=O)c1ccccn1)[C@@H](C)CN([C@H](C)CO)S2(=O)=O,74.4%
10,N#C[C@@H]1[C@H](c2ccc(C#Cc3ccccc3F)cc2)[C@H](CO)N1C(=O)C1CCCCC1,83.3%
11,O=C(NCC1CCCCC1)[C@H]1[C@H](CO)[C@H]2Cn3c(cccc3=O)[C@H]2N1C(=O)CC1CC1,101% (active)
12,CCCC#Cc1cnc2c(c1)C(=O)N([C@H](C)CO)C[C@H](C)[C@@H](CN(C)S(=O)(=O)c1ccccc1)O2,75.2%
13,CCCNC(=O)C[C@@H]1CC[C@@H]2[C@H](COC[C@H](O)CN2C(=O)c2cc(Cl)cc(Cl)c2)O1,3.7%
14,CNC[C@@H]1OCCCC[C@H](C)Oc2ccc(NC(=O)Nc3ccccc3)cc2C(=O)N([C@H](C)CO)C[C@H]1C,28.6%
15,C[C@@H]1CN([C@@H](C)CO)C(=O)c2cc(NC(=O)C3CCCCC3)ccc2O[C@@H](C)CCCCO[C@H]1CN(C)C(=O)CCC(F)(F)F,29.9%
16,COCC(=O)N(C)C[C@H]1[C@@H](c2ccc(-c3cccnc3)cc2)[C@H](CO)N1C(C)=O,84.3%
17,COc1ccc(S(=O)(=O)N(C)C[C@@H]2OCCCC[C@@H](C)Oc3ccc(NS(=O)(=O)c4ccccc4)cc3C(=O)N([C@@H](C)CO)C[C@H]2C)cc1,71.3%
18,C/C=C/c1cnc2c(c1)C(=O)N([C@H](C)CO)C[C@H](C)[C@@H](CN(C)C(=O)Nc1ccc(C(F)(F)F)cc1)O2,108%
19,CN1c2ccc(-c3ccccc3)cc2[C@@H]2[C@@H](CCN2C(=O)c2ccccc2)[C@H]1CO,62.4%
20,COc1ccc(S(=O)(=O)N2CCCCN3[C@H](C2)[C@H](c2ccc(C#CCC(C)C)cc2)[C@@H]3CO)cc1,103% (active)
21,CC(=O)N1[C@H](CO)[C@H](c2ccc(-c3ccccc3)cc2)[C@H]1CNC(=O)C1CC1,-0.382%
22,COCC(=O)Nc1ccc2c(c1)OC[C@H](C)N(C(=O)c1ccccn1)C[C@@H](C)[C@H](OC)CN(C)C2=O,26.6%
23,C[C@@H]1CN([C@@H](C)CO)S(=O)(=O)c2ccc(C3=CCCCC3)cc2O[C@@H]1CN(C)C(=O)CN(C)C,84.4%
24,COc1cccc(S(=O)(=O)N2CCCCN3[C@H](C2)[C@@H](c2ccc(C4=CCCCC4)cc2)[C@@H]3CO)c1,51.4%
25,C[C@@H]1CN([C@@H](C)CO)C(=O)c2cc(NC(=O)Nc3ccc4c(c3)OCO4)ccc2O[C@@H]1CN(C)Cc1ccc(Oc2ccccc2)cc1,100% (active)
26,COc1ccc(S(=O)(=O)N2CCCCN3[C@H](C2)[C@H](c2ccc(C4=CCCC4)cc2)[C@@H]3CO)cc1,7.54%
